Most compounds without a hit are left out; they make up all but 8% or so of the library.
Coupling enz: counter-screen for Giardia aldolase inhibitors: coupling enzyme system | coupling enzyme system counterscreen, AmpLite Red fluorescence | activity change, negative = inhibition, % at 58.2 µM, hits read low | 290,000 tested, 0.67% active; in the data active means activity change below about -30%
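Coupling enzymes only (glyceraldehyde-3-phosphate) + compound, at 57.5 uM final, 10 min RT; add substrate/coupling/AmpLite Red mix, 20 min RT; fluorescence ex 525/em 598 nm. Actives flag coupling-system interference.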
RORgamma inh: blocks mouse ROR gamma transcriptional activity; P51450; Drosophila S2 Gal4-RORgamma UAS-luciferase reporter, 20 h; Potency, µM (top dose mostly 53.6 µM), most hits filed as inhibitors; 310,000 tested, 5.4% active; AID 2551; further: nearly all actives have a fitted effect of over 60% in size
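Drosophila Schneider cells stably carrying a metallothionein-driven Gal4 DBD–ROR gamma fusion and a UAS-Photinus luciferase reporter were exposed to compound for 1 hr, then induced with copper sulfate (700 uM final) for 20 hr at ambient temperature before luminescence reading.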
Gal4-VP16 FLuc: inhibits Gal4-VP16 luciferase reporter, ROR gamma counter-screen; Drosophila S2 Gal4-VP16 UAS-luciferase, luminescence, 20 h; Potency, µM (highest dose often 53.6 µM), usual class: inhibitors; 310,000 tested, 3.5% active; AID 2546;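 further: Gal4-VP16 expression switched on by copper sulfate through the metallothionein promoter; nearly all actives have a fitted effect of over 50% in size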
TSHR antag: blocks TSH signaling through the human TSH receptor; TSHR-expressing cells, TSH-stimulated cAMP HTRF, 2 h; active compounds read low; activity change, negative = inhibition, % at 11.5 µM; 330,000 tested, 0.2% active;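 active means activity change below a set negative limit, meaning inhibition stronger than a set level, cut at about -70% in these data; inconclusive means activity change between two set negative limits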
Target sequence (P16473 whole entry, looked up): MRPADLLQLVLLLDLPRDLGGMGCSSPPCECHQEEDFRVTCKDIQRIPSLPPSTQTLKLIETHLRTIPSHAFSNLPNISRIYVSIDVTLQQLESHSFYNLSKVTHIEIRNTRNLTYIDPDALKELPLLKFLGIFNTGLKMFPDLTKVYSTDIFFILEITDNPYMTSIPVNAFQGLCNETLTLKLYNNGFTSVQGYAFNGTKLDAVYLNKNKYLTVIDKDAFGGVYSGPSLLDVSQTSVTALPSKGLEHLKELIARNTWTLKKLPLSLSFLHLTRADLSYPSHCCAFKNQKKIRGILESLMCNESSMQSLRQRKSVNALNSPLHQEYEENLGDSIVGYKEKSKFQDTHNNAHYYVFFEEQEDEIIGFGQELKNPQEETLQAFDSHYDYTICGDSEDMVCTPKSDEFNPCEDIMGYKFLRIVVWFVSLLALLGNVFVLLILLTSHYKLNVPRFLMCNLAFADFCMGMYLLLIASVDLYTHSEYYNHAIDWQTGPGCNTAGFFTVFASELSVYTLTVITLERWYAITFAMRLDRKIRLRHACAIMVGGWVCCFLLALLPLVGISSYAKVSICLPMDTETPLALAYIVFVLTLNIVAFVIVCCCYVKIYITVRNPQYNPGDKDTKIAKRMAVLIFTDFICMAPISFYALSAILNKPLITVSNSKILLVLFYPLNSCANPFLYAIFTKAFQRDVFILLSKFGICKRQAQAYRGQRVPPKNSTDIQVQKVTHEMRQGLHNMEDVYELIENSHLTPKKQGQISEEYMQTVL
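Antagonism was scored as loss of TSH-driven cAMP in TSHR cells, stimulated with 4nM TSH (EC80) for 2 hours at 37 deg C and detected by homogeneous HTRF competition immunoassay.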
ELG1 repair inh: inhibitors of ELG1-dependent DNA repair in HEK293T cells; HEK293T ELG1-luciferase reporter, luminescence, 16 h; DNA damage induced by 5-fluorouridine; Potency, µM (top dose mostly 46.1 µM), actives largely listed as inhibitors; 330,000 tested, 2.3% active; AID 504467; further: nearly all actives have a fitted effect of over 55% in size
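Cells (2,000 per well) received 5-fluorouridine plus test compound or DMSO and were incubated 16 hr at 37 °C, 5% CO2. Luciferase activity was read by luminescence 30 min after ONE-Glo addition; signal suppression marked inhibition of damage-induced ELG1 function.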
Of the large screens only hits and unclear results are named; the others gave an inactive call. Unless noted, the call rests on the fitted dose curve; in most records, active means well fitted curve in the direction sought with a large enough effect; inconclusive means small, poorly fitted or top-dose-only effect, or another doubt; inactive means no such curve, though single readings can be large; an effect the other way counts as inactive or inconclusive.

COc1ccc(OC)c(/C=N/NC(=O)c2[nH]ncc2Br)c1	none
Nc1ccc2nc(-c3ccccc3)c(-c3ccccc3)nc2c1	none (no result: Coupling enz)
Oc1ccccc1N=Cc1c(O)ccc2ccccc12	RORgamma inh 8.91µM, Gal4-VP16 FLuc inconclusive
CC(C)(C)c1ccc(C(=O)NCC(=O)NCc2ccccn2)cc1	ELG1 repair inh inconclusive (no result: Coupling enz, RORgamma inh, Gal4-VP16 FLuc)
Cc1ccc(OCc2cc(C(=O)N(C)CCc3nc4ccccc4[nH]3)no2)cc1C	ELG1 repair inh inconclusive
COc1cc(OC)cc(-c2n[nH]c(=S)n2-c2ccc3c(c2)OCO3)c1	RORgamma inh 5.6µM, Gal4-VP16 FLuc inconclusive
CCOC(=O)CN(C(=O)CSc1nnc2c(n1)[nH]c1c(C)cc(C)cc12)c1ccccc1	ELG1 repair inh 16µM
CC1(C)CCC[C@]2(C)[C@H]3Cc4cc(O)ccc4O[C@]3(C)CC[C@@H]12	none (no result: Coupling enz, RORgamma inh, Gal4-VP16 FLuc)
COCC(=O)Nc1nc(-c2ccccc2)c(C)s1	none
Cc1ccc(C)c(OCCn2c(=O)c3c(ncn3C3CCCC3)n(Cc3ccccc3)c2=O)c1	RORgamma inh inconclusive, ELG1 repair inh 21µM
CCNC(=S)NNC(=O)c1ccccc1OC(F)F	RORgamma inh 4µM, Gal4-VP16 FLuc inconclusive
CCNc1nc(NC(C)C)nc(OCCNS(=O)(=O)c2cc(C)ccc2C)n1	ELG1 repair inh 21µM
CCOC(=O)c1cnc2ccc(C(=O)OC)cc2c1NCCc1ccc(OC)c(OC)c1	ELG1 repair inh 15µM
CCCN(CC1CC1)c1nc(C)nc(Nc2c(Cl)cc(Cl)cc2Cl)c1Cl	RORgamma inh 3.5µM (no result: ELG1 repair inh)
O=C(Nc1nccs1)c1ccc(Cl)cc1[N+](=O)[O-]	RORgamma inh 10µM, Gal4-VP16 FLuc inconclusive
CC(=O)Nc1nc2cc(N)ccc2s1	none (no result: Coupling enz, RORgamma inh, Gal4-VP16 FLuc)
CCCN(CCC)Cc1c(C(=O)N/N=C/c2ccco2)nnn1-c1nonc1N	RORgamma inh inconclusive
Oc1ccc(Br)cc1/C=N/n1c(C2CCCCC2)n[nH]c1=S	Gal4-VP16 FLuc inconclusive, ELG1 repair inh inconclusive
O=c1[nH]c2ccccc2nc1-c1ccc(Cl)cc1	RORgamma inh inconclusive, ELG1 repair inh inconclusive
COc1ccc(C(C)=O)cc1CSc1nnc(C)n1-c1ccccc1	none
CCN(CC(=O)Nc1ccccc1OC)C(=O)c1ccc(N(C)S(=O)(=O)c2ccc(C)cc2)cc1	ELG1 repair inh 16µM (no result: Coupling enz, RORgamma inh, Gal4-VP16 FLuc)
COc1ccc(C(=O)N/N=C/c2ccc(OC)c(COc3ccc(F)cc3)c2)cc1	ELG1 repair inh 15µM
Cn1ncc2c(Nc3ccc(Cl)c(Cl)c3)ncnc21	RORgamma inh inconclusive, ELG1 repair inh inconclusive
O=C1NC(=S)N/C1=C\c1cccnc1	RORgamma inh 2µM, Gal4-VP16 FLuc inconclusive, ELG1 repair inh inconclusive
COc1ccc(C(=O)OCc2nc(N)nc(Nc3ccccc3C)n2)cc1OC	RORgamma inh 18µM, ELG1 repair inh inconclusive
c1nc(NCCN2CCOCC2)c2sc3nc(N4CCOCC4)c4c(c3c2n1)CCC4	ELG1 repair inh 23µM
O=C(NCc1cc([N+](=O)[O-])ccc1O)c1cccnc1Sc1ccccc1	RORgamma inh 10µM, Gal4-VP16 FLuc 11µM (no result: Coupling enz)
Cc1ccc(-c2nc3ccccc3o2)cc1NC(=S)NC(=O)c1cccs1	RORgamma inh 4µM, Gal4-VP16 FLuc inconclusive, ELG1 repair inh inconclusive
Cc1cc(NC(=O)Cc2cc(F)cc(F)c2)no1	none
COc1ccc(S(=O)(=O)N2CCOC23CCN(C(=O)c2c(F)cccc2Cl)CC3)cc1	ELG1 repair inh inconclusive (no result: Coupling enz)
CC1=CC2=NC(=O)/C(=C\c3ccc(OC(=O)c4ccco4)cc3)C(=N)N2O1	none
COc1ccccc1CNC(=O)CCCNC(=O)Cn1cnc2sc(C)c(C)c2c1=O	none
O=C1NC(=S)N/C1=C/c1cccnc1	RORgamma inh 13µM, ELG1 repair inh inconclusive
COc1ccc(C2CC(c3ccc(C)cc3)=NN2C(=O)CCC(=O)O)cc1OC (stereo unspecified)	none
CC(C)N(C(C)C)S(=O)(=O)c1ccc(NN)nc1	RORgamma inh 14µM, Gal4-VP16 FLuc inconclusive, ELG1 repair inh inconclusive
COc1ccc(-c2csc3nc(C)nc(N4CCCCC4)c23)cc1OC	RORgamma inh 10µM, ELG1 repair inh inconclusive
Cc1ccc2nc(CSc3nnc(Nc4ccccc4C)s3)cc(=O)n2c1	ELG1 repair inh 26µM
COc1cccc(C(=O)NNC2=C(C(=O)C(F)(F)F)CCC2)c1	RORgamma inh 5.6µM, Gal4-VP16 FLuc inconclusive, ELG1 repair inh inconclusive
C[C@@H]1CCC[C@]2(C)CCCC[C@@]12O	none (no result: TSHR antag, ELG1 repair inh)
COc1ccc(S(=O)(=O)N2CCOCC2)cc1C(=O)N(C)Cc1ccco1	none (no result: Coupling enz, RORgamma inh, Gal4-VP16 FLuc, TSHR antag)
Oc1c(C(Nc2cccc(C(F)(F)F)c2)c2cccnc2)ccc2cccnc12 (stereo unspecified)	RORgamma inh 2.51µM, Gal4-VP16 FLuc 2.82µM
CCOCCOc1cccc(C(=O)NC(c2ccccc2)c2ccccc2)c1	none
COc1ccc([C@H]2Oc3cc(O)cc(O)c3C(=O)C2[C@@H]2C(=O)c3c(O)cc(O)cc3O[C@@H]2c2ccc(OC)cc2)cc1 (stereo partly specified)	Gal4-VP16 FLuc 22.4µM
O=S(=O)(Nc1nc2ccccc2s1)c1cc(F)ccc1F	none (no result: Coupling enz)
Fc1ccccc1/C=N/Nc1nc(N2CCCCC2)nc(N2CCCCC2)n1	none
Cc1c(NC(=O)COC(=O)c2cccn2C)c(=O)n(-c2ccccc2)n1C	none (no result: Coupling enz, RORgamma inh, Gal4-VP16 FLuc)
O=C(COc1ccccc1Cl)NCCNC(=O)c1cccnc1	none
O=C(CSc1ccc2nnc(-c3cccnc3)n2n1)Nc1ccccc1C(F)(F)F	none (no result: Coupling enz)
O=C1CCCC=C1[C@H](O)c1ccc([N+](=O)[O-])cc1	none (no result: TSHR antag, ELG1 repair inh)
Cc1ccc2cc(C#N)c(NCCCNC(=O)C3CCCO3)nc2c1 (stereo unspecified)	Coupling enz -35, ELG1 repair inh inconclusive
CCn1c(CCCc2ccc(OC)c(C)c2)n[nH]c1=S	RORgamma inh 2.2µM, Gal4-VP16 FLuc inconclusive
CCOc1cc(C2c3c(n[nH]c3C)C(=O)N2c2ccc(C)cc2)ccc1O (stereo unspecified)	none
c1ccc(-c2ccc(-c3ccccn3)nn2)nc1	RORgamma inh 5.62µM, Gal4-VP16 FLuc 8.91µM, ELG1 repair inh inconclusive
Cc1cc2c(cc1C)N(C(=O)CSC1=NCCS1)C(C)(C)c1ssc(=S)c1-2	RORgamma inh 3.98µM
COc1ccccc1NC(C)C(=O)N/N=C/c1ccccc1OCc1cccc(Br)c1 (stereo unspecified)	none
Cn1c(-c2ccc(C(C)(C)C)cc2)n[nH]c1=S	RORgamma inh 3.16µM, Gal4-VP16 FLuc 5.62µM, ELG1 repair inh inconclusive

Screening results as filed in PubChem.
